{
  "source": "PubChem BioAssay (EPA / NIEHS)",
  "key": {"[1]": {"target": "rat Somatostatin Receptor (SST), Sstr1 (gene 25033) (UniProt P28646)", "sequence (P28646 whole entry, looked up)": "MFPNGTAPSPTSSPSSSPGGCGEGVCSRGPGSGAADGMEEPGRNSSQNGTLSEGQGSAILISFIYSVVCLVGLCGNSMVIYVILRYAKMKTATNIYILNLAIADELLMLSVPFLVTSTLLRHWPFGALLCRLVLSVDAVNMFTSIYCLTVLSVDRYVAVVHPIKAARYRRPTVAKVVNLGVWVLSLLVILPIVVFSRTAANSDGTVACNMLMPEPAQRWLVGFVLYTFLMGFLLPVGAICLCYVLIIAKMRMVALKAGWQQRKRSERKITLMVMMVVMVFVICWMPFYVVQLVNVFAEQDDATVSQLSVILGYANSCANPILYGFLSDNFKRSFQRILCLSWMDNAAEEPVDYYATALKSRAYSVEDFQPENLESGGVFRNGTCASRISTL", "assay": "NVS_GPCR_rSST: NovaScreen (NVS) G Protein-Coupled Receptor Assay for rat Somatostatin Receptor (SST) (AID 2283314)", "outline": "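Single-concentration duplicate screen (25 uM), then concentration-response up to 50 uM for chemicals passing a threshold such as 30% inhibition. Membranes came from rat forebrain. Binding was measured 1 h post-dose by filter radiodetection and scintillation, relative to DMSO.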"}, "[2]": {"target": "rat Neurokinin-3 Receptor (NK3), Tacr3 (gene 24808) (UniProt P16177)", "sequence (P16177 whole entry, looked up)": "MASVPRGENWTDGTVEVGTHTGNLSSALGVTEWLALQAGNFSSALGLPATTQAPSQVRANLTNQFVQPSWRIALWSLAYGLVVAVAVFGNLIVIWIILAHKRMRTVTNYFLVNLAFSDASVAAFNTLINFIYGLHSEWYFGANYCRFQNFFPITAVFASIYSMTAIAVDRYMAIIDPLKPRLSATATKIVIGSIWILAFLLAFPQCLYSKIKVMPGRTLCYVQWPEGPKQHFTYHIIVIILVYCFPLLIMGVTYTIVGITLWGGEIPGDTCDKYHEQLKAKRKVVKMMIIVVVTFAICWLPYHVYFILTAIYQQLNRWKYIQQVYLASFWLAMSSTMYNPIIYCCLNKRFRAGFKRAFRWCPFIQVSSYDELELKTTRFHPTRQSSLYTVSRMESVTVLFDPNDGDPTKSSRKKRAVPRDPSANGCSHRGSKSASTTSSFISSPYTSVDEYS", "assay": "NVS_GPCR_rNK3: NovaScreen (NVS) G Protein-Coupled Receptor Assay for rat Neurokinin-3 Receptor (NK3) (AID 2283310)", "outline": "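Filter-based radioligand displacement on rat cortex membrane preparations, read by scintillation 2 h post-dose. Chemicals first tested in duplicate at 25 uM; actives followed up in concentration series with a 50 uM maximum.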"}, "[3]": {"target": "rat Opioid Receptor, Non-selective Sodium (Na+) Binding, Oprm1 (gene 25601) (UniProt P33535)", "sequence (P33535 whole entry, looked up)": "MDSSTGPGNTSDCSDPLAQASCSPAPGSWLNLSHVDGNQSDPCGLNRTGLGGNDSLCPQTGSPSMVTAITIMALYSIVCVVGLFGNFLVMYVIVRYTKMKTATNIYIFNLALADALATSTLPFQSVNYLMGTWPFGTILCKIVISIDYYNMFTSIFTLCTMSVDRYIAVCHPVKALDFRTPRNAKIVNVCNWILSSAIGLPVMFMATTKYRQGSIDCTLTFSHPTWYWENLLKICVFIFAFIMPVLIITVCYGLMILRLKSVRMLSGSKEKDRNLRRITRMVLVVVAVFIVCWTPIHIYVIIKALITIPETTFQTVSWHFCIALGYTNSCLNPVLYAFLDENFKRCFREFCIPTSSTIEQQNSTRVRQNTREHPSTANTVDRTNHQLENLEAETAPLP", "assay": "NVS_GPCR_rOpiate_NonSelectiveNa: NovaScreen (NVS) G Protein-Coupled Receptor Assay for rat Opioid Receptor, Non-selective Sodium (Na+) Binding (AID 2283311)", "outline": "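Filtration radioligand binding on rat forebrain membrane preparations, read 1.5 h after dosing. Single-concentration 25 µM primary screen in duplicate, followed by singleton concentration series to 50 µM max for actives; DMSO baseline.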"}, "[4]": {"target": "rat Neurokinin-1 Receptor (NK1), Tacr1 (gene 24807) (UniProt P14600)", "sequence (P14600 whole entry, looked up)": "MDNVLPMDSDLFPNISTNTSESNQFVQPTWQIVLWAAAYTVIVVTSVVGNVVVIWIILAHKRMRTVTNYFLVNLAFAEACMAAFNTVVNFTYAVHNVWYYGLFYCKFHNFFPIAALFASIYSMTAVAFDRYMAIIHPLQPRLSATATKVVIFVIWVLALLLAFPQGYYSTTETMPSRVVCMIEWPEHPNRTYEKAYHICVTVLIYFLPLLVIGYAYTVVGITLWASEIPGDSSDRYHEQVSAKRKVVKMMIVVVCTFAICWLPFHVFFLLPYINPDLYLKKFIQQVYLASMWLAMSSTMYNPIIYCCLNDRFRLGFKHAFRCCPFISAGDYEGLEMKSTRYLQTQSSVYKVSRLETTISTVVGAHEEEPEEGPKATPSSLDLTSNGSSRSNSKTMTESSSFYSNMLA", "assay": "NVS_GPCR_rNK1: NovaScreen (NVS) G Protein-Coupled Receptor Assay for rat Neurokinin-1 Receptor (NK1) (AID 2283309)", "description": "NVS_GPCR_rNK1 is a biochemical, single-readout assay that uses extracted gene-proteins from Rat submaxillary gland membranes in a tissue-based cell-free assay. Measurements were taken 1 hour after chemical dosing in a 48-well plate.NVS_GPCR_rNK1 is one of one assay component(s) measured or calculated from the NVS_GPCR_rNK1 assay. It is designed to make measurements of radioligand binding, a form of binding reporter, as detected with scintillation counting signals by Filter-based radiodetection technology.Data from the assay component NVS_GPCR_rNK1 was analyzed into 1 assay endpoint. This assay endpoint, NVS_GPCR_rNK1, was analyzed in the positive analysis fitting direction relative to DMSO as the negative control and baseline of activity. Using a type of binding reporter, loss-of-signal activity can be used to understand changes in the binding as they relate to the gene Tacr1. Furthermore, this assay endpoint can be referred to as a primary readout, because the performed assay has only produced 1 assay endpoint. To generalize the intended target to other relatable targets, this assay endpoint is annotated to the gpcr intended target family, where the subfamily is rhodopsin-like receptor.\nBinding assays used specific radioligands (tritiated, iodinated) with non-radioactive competitive displacement ligands in agonist or antagonist protocols (as indicated) and various reference compounds and inhibitors to titrate specific binding to receptors and transporters. Most enzyme assays (CYPs, kinases, phosphatases, proteases, HDACs) used recombinant protein and specific substrates (fluorescence mostly, some colorimetric and radioactive) and inhibitors, followed by a biochemical separation of substrate and product. All assays for the biochemical HTS were initially run in duplicate at a single concentration (10 uM for CYP450 assays and 25 uM for all others). […] Each assay was run with positive and negative controls, and concurrent controls on every plate. […]"}, "[5]": {"target": "rat Corticotropin Releasing Factor Receptor (CRF), Crhr1 (gene 58959) (UniProt P35353)", "sequence (P35353 whole entry, looked up)": "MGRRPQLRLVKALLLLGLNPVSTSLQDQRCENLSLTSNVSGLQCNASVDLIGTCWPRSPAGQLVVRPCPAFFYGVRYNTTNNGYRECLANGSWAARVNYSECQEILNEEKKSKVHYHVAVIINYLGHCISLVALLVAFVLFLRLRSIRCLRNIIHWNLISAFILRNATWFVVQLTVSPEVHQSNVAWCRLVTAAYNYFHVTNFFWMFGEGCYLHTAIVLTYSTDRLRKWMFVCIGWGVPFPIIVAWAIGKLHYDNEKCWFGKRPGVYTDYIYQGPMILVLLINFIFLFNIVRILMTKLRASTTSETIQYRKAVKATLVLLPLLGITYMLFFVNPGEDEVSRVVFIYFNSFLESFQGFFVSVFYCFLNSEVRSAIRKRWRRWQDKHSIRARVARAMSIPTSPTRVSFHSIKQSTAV", "assay": "NVS_GPCR_rCRF: NovaScreen (NVS) G Protein-Coupled Receptor Assay for rat Corticotropin Releasing Factor Receptor (CRF) (AID 2283300)", "outline": "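Single-concentration (25 uM, duplicate) radioligand binding on rat cortical membrane preparations, counted by scintillation after 2 h. Activity scored as signal loss relative to DMSO negative control.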"}, "[6]": {"target": "Metabotropic glutamate receptor 1 (Rattus norvegicus) (UniProt P23385)", "sequence (P23385 whole entry, looked up)": "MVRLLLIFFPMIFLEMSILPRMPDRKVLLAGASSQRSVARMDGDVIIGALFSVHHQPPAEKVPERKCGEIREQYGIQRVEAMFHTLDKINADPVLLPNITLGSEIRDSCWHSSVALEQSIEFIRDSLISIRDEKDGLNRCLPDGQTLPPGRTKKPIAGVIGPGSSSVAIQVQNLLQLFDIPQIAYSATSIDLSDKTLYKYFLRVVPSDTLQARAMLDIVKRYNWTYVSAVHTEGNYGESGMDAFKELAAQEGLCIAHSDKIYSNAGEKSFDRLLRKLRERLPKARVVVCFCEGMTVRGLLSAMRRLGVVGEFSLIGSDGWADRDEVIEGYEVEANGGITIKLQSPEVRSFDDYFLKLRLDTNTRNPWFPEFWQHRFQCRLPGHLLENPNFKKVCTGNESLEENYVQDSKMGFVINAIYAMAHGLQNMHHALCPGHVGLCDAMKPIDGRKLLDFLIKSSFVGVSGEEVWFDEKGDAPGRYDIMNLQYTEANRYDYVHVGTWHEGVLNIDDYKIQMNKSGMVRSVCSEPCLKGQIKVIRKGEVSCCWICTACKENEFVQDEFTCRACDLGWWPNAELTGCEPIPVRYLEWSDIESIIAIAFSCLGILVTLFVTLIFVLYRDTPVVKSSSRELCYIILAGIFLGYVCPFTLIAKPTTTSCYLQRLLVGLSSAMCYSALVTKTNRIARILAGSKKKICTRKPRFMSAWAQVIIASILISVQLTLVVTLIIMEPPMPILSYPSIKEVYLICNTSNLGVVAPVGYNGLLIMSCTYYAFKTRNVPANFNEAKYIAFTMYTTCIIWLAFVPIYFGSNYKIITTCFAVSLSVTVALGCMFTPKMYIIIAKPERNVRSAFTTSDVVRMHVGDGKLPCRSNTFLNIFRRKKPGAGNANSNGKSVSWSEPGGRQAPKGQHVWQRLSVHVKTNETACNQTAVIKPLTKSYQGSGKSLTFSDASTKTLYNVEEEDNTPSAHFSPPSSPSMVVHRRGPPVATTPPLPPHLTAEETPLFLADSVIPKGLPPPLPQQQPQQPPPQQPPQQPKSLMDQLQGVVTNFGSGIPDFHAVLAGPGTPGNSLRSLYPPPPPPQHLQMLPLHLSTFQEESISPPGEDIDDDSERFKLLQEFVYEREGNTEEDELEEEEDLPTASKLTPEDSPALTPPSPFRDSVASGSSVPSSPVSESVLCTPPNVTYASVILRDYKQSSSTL", "assay": "NVS_GPCR_rmMGluR1: NovaScreen (NVS) G Protein-Coupled Receptor Assay for rat Glutamate Metabotropic Receptor 1 (MGluR1) (AID 2283305)", "outline": "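Binding to native receptor from rat cerebellum extract, measured as displacement of a radioligand (scintillation counting, filter separation) after 1 hour. Compounds tested at 25 uM in duplicate, then titrated to a 50 uM maximum.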"}, "Adra2b (gene 24174)": {"target": "Adra2b (gene 24174) (UniProt P19328)", "sequence (P19328 whole entry, looked up)": "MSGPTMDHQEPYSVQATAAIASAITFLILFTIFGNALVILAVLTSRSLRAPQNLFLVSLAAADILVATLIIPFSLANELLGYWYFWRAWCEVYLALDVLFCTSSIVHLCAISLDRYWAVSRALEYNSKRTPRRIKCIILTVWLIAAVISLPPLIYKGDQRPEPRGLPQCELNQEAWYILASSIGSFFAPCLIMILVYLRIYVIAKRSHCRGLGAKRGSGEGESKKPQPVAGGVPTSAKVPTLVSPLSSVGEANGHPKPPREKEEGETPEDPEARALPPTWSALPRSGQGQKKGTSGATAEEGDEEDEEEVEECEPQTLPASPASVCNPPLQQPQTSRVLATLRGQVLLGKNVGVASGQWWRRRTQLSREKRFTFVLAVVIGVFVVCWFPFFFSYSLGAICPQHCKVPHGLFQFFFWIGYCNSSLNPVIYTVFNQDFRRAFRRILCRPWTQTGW", "assay": "NVS_GPCR_rmAdra2B: NovaScreen (NVS) G Protein-Coupled Receptor Assay for hybird cells Adrenergic, Alpha 2B Receptor (Adra2B) (AID 2283306)", "outline": "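Compounds screened first at 25 uM in duplicate, with actives followed up in concentration-response; specific radioligand displacement from hybrid neuroglioma/blastoma cell membrane preparations measured by filter scintillation counting after 1 h, normalized to DMSO.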"}, "[7]": {"target": "rat Gamma-Aminobutyric Acid Type B Receptor (GABBR), Gabbr1 (gene 81657) (UniProt Q9Z0U4)", "assay": "NVS_GPCR_rGABBR: NovaScreen (NVS) G Protein-Coupled Receptor Assay for rat Gamma-Aminobutyric Acid Type B Receptor (GABBR) (AID 2283301)", "outline": "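Rat cortical membrane preparation, competitive radioligand binding for 1 h with filtration and scintillation readout. Actives from duplicate single-point 25 uM screening proceeded to concentration series with 50 uM top concentration.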"}, "[8]": {"target": "rat Histamine Receptor (H3), Hrh3 (gene 85268) (UniProt Q9QYN8)", "sequence (Q9QYN8 whole entry, looked up)": "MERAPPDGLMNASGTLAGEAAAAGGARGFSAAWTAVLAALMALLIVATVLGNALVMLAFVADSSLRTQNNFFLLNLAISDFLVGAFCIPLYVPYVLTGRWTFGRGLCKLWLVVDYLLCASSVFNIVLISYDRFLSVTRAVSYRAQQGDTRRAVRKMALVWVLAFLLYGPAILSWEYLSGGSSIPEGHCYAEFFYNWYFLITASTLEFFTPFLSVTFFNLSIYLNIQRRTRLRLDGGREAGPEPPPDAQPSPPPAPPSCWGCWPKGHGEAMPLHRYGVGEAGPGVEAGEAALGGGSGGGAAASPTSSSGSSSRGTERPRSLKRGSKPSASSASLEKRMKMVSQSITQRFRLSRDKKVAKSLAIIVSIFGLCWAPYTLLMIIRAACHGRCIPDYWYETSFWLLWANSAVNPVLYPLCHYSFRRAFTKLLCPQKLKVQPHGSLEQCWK", "assay": "NVS_GPCR_rH3: NovaScreen (NVS) G Protein-Coupled Receptor Assay for rat Histamine Receptor (H3) (AID 2283303)", "outline": "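Filter-binding radioligand competition on rat forebrain membranes, 1 h incubation; compounds screened at 25 µM in duplicate and followed in concentration series to 50 µM, loss of bound signal vs DMSO.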"}, "[9]": {"target": "human Neonicotinoid receptor (NNR), CHRNA2 (gene 1135) (UniProt Q15822)", "sequence (Q15822 whole entry, looked up)": "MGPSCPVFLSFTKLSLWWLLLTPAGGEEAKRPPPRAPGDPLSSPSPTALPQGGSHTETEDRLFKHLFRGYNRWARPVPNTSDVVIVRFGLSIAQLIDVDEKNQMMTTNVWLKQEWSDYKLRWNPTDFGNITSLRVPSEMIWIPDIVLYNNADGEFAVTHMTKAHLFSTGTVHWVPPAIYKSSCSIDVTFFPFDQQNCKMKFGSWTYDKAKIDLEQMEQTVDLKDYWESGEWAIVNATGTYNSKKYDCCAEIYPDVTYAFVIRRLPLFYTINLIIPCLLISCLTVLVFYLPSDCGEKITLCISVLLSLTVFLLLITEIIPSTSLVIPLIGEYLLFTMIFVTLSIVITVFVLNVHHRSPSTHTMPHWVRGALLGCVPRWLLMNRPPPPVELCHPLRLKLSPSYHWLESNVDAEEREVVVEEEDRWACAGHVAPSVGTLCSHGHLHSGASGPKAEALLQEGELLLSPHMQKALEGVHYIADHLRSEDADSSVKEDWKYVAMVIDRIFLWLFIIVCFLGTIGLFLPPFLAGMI", "assay": "NVS_LGIC_hNNR_NBungSens: NovaScreen (NVS) Ligand-Gated Ion Channel Assay for human Neonicotinoid receptor (NNR) (AID 2283313)", "outline": "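Compounds first screened in duplicate at 25 uM, then actives re-tested in single-replicate dose series up to 50 uM. Binding measured as displacement of specific radioligand from neuroblastoma membrane receptors after 2 h, scintillation read on filters.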"}},
  "note": "Inconclusive results are not listed. Active and inactive are the calls of the source. The calls were made as follows: active = hit-call score of the fitted dose curve at least 0.9, where 1 is the maximum; inconclusive = response in the unintended direction; inactive = score below 0.9.",
  "data": [
    {"smiles": "ClC1=C(Cl)[C@]2(Cl)[C@@H]3[C@H]4C[C@H]([C@@H]5O[C@H]45)[C@@H]3[C@@]1(Cl)C2(Cl)Cl", "values": [
      {"measurement": "AC50", "setting": "[1]", "result": "9.78 µM (active)"}
    ]},
    {"smiles": "ClC1=C(Cl)[C@]2(Cl)[C@@H]3[C@@H]4C[C@@H]([C@H]5O[C@@H]45)[C@@H]3[C@@]1(Cl)C2(Cl)Cl", "values": [
      {"measurement": "AC50", "setting": "[1]", "result": "10.6 µM (active)"}
    ]},
    {"smiles": "CCC(C)(CC)c1cc(NC(=O)c2c(OC)cccc2OC)on1", "values": [
      {"measurement": "outcome", "setting": "[2]", "result": "inactive"}
    ]},
    {"smiles": "CCC(C)(c1ccc(O)cc1)c1ccc(O)cc1", "values": [
      {"measurement": "AC50", "setting": "[3]", "result": "25 µM (active)"}
    ]},
    {"smiles": "Cc1cc2c3c(c1)C(c1ccccc1)=N[C@@H](NC(=O)c1ccncc1)C(=O)N3CC2", "values": [
      {"measurement": "outcome", "setting": "[4]", "result": "inactive"},
      {"measurement": "AC50", "setting": "[2]", "result": "0.073 µM (active)"},
      {"measurement": "outcome", "setting": "[3]", "result": "inactive"}
    ]},
    {"smiles": "CC(c1ccc(O)cc1)(c1ccc(O)cc1)c1ccc(O)cc1", "values": [
      {"measurement": "outcome", "setting": "[5]", "result": "inactive"}
    ]},
    {"smiles": "CCCCCCCCCC[N+](C)(C)CCCCCCCCCC", "values": [
      {"measurement": "AC50", "setting": "[6]", "result": "17.6 µM (active)"},
      {"measurement": "outcome", "setting": "Adra2b (gene 24174)", "result": "inactive"},
      {"measurement": "outcome", "setting": "[4]", "result": "inactive"},
      {"measurement": "outcome", "setting": "[2]", "result": "inactive"},
      {"measurement": "outcome", "setting": "[3]", "result": "inactive"},
      {"measurement": "outcome", "setting": "[1]", "result": "inactive"}
    ]},
    {"smiles": "Oc1ccc(C(c2ccc(O)cc2)(C(F)(F)F)C(F)(F)F)cc1", "values": [
      {"measurement": "AC50", "setting": "[3]", "result": "25 µM (active)"}
    ]},
    {"smiles": "O=C(N[C@H]1CN2CCC1CC2)c1cc2ccoc2cn1", "values": [
      {"measurement": "outcome", "setting": "[7]", "result": "inactive"},
      {"measurement": "AC50", "setting": "[8]", "result": "1.75 µM (active)"},
      {"measurement": "AC50", "setting": "Adra2b (gene 24174)", "result": "16.4 µM (active)"},
      {"measurement": "AC50", "setting": "[9]", "result": "17.7 µM (active)"}
    ]},
    {"smiles": "CC(C)(c1ccccc1)c1ccc(O)cc1", "values": [
      {"measurement": "outcome", "setting": "[3]", "result": "inactive"}
    ]},
    {"smiles": "CCCCCCCCCc1ccc(O)cc1", "values": [
      {"measurement": "outcome", "setting": "[2]", "result": "inactive"}
    ]},
    {"smiles": "CCSC(=O)N(CC)C1CCCCC1", "values": [
      {"measurement": "AC50", "setting": "[4]", "result": "40.1 µM (active)"}
    ]},
    {"smiles": "CCC(=O)O[C@H]1CC[C@H]2[C@@H]3CCC4=CC(=O)CC[C@]4(C)[C@H]3CC[C@]12C", "values": [
      {"measurement": "outcome", "setting": "[6]", "result": "inactive"},
      {"measurement": "outcome", "setting": "[2]", "result": "inactive"}
    ]},
    {"smiles": "O=C(NC(=O)c1c(F)cccc1F)Nc1cc(Cl)c(OC(F)(F)C(F)F)c(Cl)c1", "values": [
      {"measurement": "outcome", "setting": "[3]", "result": "inactive"}
    ]},
    {"smiles": "C[C@]12CCC(=O)C=C1CC[C@@H]1[C@@H]2CC[C@]2(C)C(=O)CC[C@@H]12", "values": [
      {"measurement": "outcome", "setting": "[3]", "result": "inactive"},
      {"measurement": "AC50", "setting": "[1]", "result": "17.6 µM (active)"}
    ]}
  ]
}
